From PubChem BioAssay (NCI)
The panel holds about 79,000 compounds, 15% with a hit somewhere; the sample as a whole holds those more often. Calls of active or inactive are those of the source. Rule as the data show it: active = growth inhibition above about 70%; inactive = the rest.

Legend:
[1] = NCI Yeast Anticancer Drug Screen. Data for the wt1 strain (AID 149);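 also: 0% = growth of vehicle-treated wt1 cultures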; details: S. cerevisiae wt1 strain (SPY 50644) growth inhibition, stronger effect = higher value
In short: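 Using yeast strain wt1, compound-induced growth inhibition was determined against vehicle-treated cultures.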

[2] = NCI Yeast Anticancer Drug Screen. Data for the rad50 strain (AID 155);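 also: 0% = growth of vehicle-only cultures of the same strain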; details: S. cerevisiae rad50 strain growth inhibition, stronger effect = higher value
In short: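 Relative growth inhibition (compound vs vehicle) was measured in yeast with a defined repair-gene alteration.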

[3] = NCI Yeast Anticancer Drug Screen. Data for the mec2-1 strain (AID 157); details: S. cerevisiae mec2-1 strain, stronger effect = higher value
In short: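 Test agents were screened against the mec2-1 yeast strain, with defined DNA repair or cell cycle alteration. Growth was scored as inhibition against vehicle-only controls.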

[4] = NCI Yeast Anticancer Drug Screen. Data for the rad14 strain (AID 159);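 also: 0% = growth of vehicle-treated control cultures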; details: S. cerevisiae rad14 strain growth inhibition, stronger effect = higher value
In short: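 Screen for anticancer potential: a yeast strain altered in DNA damage repair is grown with compound, and reduced growth is quantified against vehicle controls.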

[5] = NCI Yeast Anticancer Drug Screen. Data for the sgs1 mgt1 strain (AID 161);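 also: 0% = growth of cultures given vehicle only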; details: S. cerevisiae sgs1 mgt1 strain, stronger effect = higher value
In short: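 Inhibition of yeast growth, normalised to vehicle-treated controls, is reported for a strain bearing genetic alterations in DNA damage repair.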

[6] = NCI Yeast Anticancer Drug Screen. Data for the CLN2oe strain (AID 163);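 also: 0% = growth of vehicle-only control cultures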; details: S. cerevisiae CLN2oe strain, stronger effect = higher value
In short: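 Here, growth inhibition in a cell-cycle-altered yeast strain after compound exposure was quantified against vehicle control growth.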

[7] = NCI Yeast Anticancer Drug Screen. Data for the cln2 rad14 strain (AID 165);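 also: 0% = growth equal to vehicle treated cultures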; details: S. cerevisiae cln2 rad14 strain, stronger effect = higher value
In short: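 Growth of compound-exposed yeast (cln2 rad14 genotype) measured and expressed as inhibition relative to vehicle.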

[8] = NCI Yeast Anticancer Drug Screen. Data for the bub3 strain (AID 167); details: S. cerevisiae bub3 mutant strain, stronger effect = higher value
In short: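 Screening used yeast with an engineered genetic alteration affecting cell cycle control. Compound-exposed cultures were compared with vehicle cultures, and reduced growth was taken as inhibition.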

[9] = NCI Yeast Anticancer Drug Screen. Data for the wt2 strain (AID 169);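 also: 0% = growth of vehicle-treated yeast cultures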; details: S. cerevisiae wt2 strain growth inhibition, stronger effect = higher value
In short: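 Genetically defined yeast strains from a DNA-repair/cell-cycle panel were used. Compound-exposed yeast growth was measured, and the inhibition was calculated relative to vehicle treatment.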

[10] = NCI Yeast Anticancer Drug Screen. Data for the mlh1 strain (AID 171);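 also: 0% = growth of vehicle-treated control cultures of the same strain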; details: S. cerevisiae mlh1 strain growth inhibition, stronger effect = higher value
In short: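 Here the genetically defined yeast mutant is grown with each compound, and the extent to which its growth falls below that of vehicle-exposed cells is reported.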

[11] = NCI Yeast Anticancer Drug Screen. Data for the sgs1 strain (AID 173);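 also: 0% = growth of vehicle-only control cultures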; details: S. cerevisiae sgs1 mutant, stronger effect = higher value
In short: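 Relative growth inhibition, referenced to vehicle, was determined in a yeast strain with a defined alteration affecting DNA damage repair or cell cycle control after compound exposure.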

[12] = NCI Yeast Anticancer Drug Screen. Data for the mlh1 rad18 strain (AID 175); details: S. cerevisiae mlh1 rad18 strain growth inhibition, stronger effect = higher value
In short: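 In this whole-cell yeast screen, a strain with altered DNA damage repair is challenged with compound, and its growth is measured against matched vehicle-treated controls.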

[13] = NCI Yeast Anticancer Drug Screen. Data for the rad18 strain (AID 177); details: S. cerevisiae rad18 mutant growth inhibition, stronger effect = higher value
In short: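 Screen uses a yeast strain with a defined lesion in DNA damage repair; compound effect is read as loss of growth compared to untreated vehicle cultures.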

[14] = at 5.0 µM (retest, dose inferred, filed as 0.5)
[15] = at 50.0 µM (retest, dose inferred, filed as 5.0)

Measured: growth inhibition

CC[C@@]1(O)C(=O)OCc2c1cc1n(c2=O)Cc2cc3c(NC(=O)CN)cccc3nc2-1
inactive: [1]; at 1.2 µM 1% | [1]; at 3.7 µM -1% | [1]; at 11.0 µM -2% | [1]; at 33.0 µM -3% | [1]; at 100.0 µM 0% | [2]; at 1.2 µM 8% | [2]; at 3.7 µM 21% | [2]; [14] 1% | [2]; at 11.0 µM 54% | [3]; at 1.2 µM -3% | [3]; at 3.7 µM -4% | [3]; [14] -9% | [3]; at 11.0 µM -3% | [3]; at 33.0 µM 1% | [3]; [15] -5% | [3]; at 50.0 µM -11.8% | [3]; at 100.0 µM 19% | [4]; at 1.2 µM 2% | [4]; at 3.7 µM -4% | [4]; at 11.0 µM 0% | [4]; at 33.0 µM -4% | [4]; at 100.0 µM -1% | [5]; [14] -11% | [5]; [15] -3% | [5]; at 50.0 µM -1.65% | [6]; at 1.2 µM 0% | [6]; at 3.7 µM -2% | [6]; at 11.0 µM -1% | [6]; at 33.0 µM -2% | [6]; at 100.0 µM 0% | [7]; [14] -35% | [7]; [15] -26% | [7]; at 50.0 µM 26.9% | [8]; at 1.2 µM -12% | [8]; at 3.7 µM -6% | [8]; [14] -19% | [8]; at 11.0 µM 8% | [8]; at 33.0 µM 7% | [8]; [15] -3% | [8]; at 50.0 µM 8.3% | [8]; at 100.0 µM -6% | [9]; at 1.2 µM -1% | [9]; at 3.7 µM 1% | [9]; at 11.0 µM 0% | [9]; at 33.0 µM -1% | [9]; at 100.0 µM 0% | [10]; at 1.2 µM -5% | [10]; at 3.7 µM -3% | [10]; at 11.0 µM -3% | [10]; at 33.0 µM -6% | [10]; at 100.0 µM 2% | [11]; at 1.2 µM -2% | [11]; at 3.7 µM -3% | [11]; at 11.0 µM -2% | [11]; at 33.0 µM -1% | [11]; at 100.0 µM 7% | [12]; [14] -12% | [12]; [15] -9% | [12]; at 50.0 µM -0.55% | [13]; at 1.2 µM -18% | [13]; at 3.7 µM -6% | [13]; at 11.0 µM -19% | [13]; at 33.0 µM -8% | [13]; at 100.0 µM -10%
active: [2]; at 33.0 µM 79% | [2]; [15] 72% | [2]; at 50.0 µM 88.2% | [2]; at 100.0 µM 88%

CC(=O)[O][Hg][c]1c(C)c(C)c(C)c(C)c1C
active: [2]; [14] 98% | [2]; [15] 97% | [2]; at 50.0 µM 87.5% | [3]; [14] 98% | [3]; [15] 97% | [3]; at 50.0 µM 90.1% | [5]; [14] 99% | [5]; [15] 98% | [5]; at 50.0 µM 90.7% | [7]; [14] 98% | [7]; [15] 98% | [7]; at 50.0 µM 89.8% | [8]; [14] 98% | [8]; [15] 97% | [8]; at 50.0 µM 88.5% | [12]; [14] 98% | [12]; [15] 96%

O=[N+]([O-])c1cc([N+](=O)[O-])c2cccnc2c1O
inactive: [2]; [14] -4% | [2]; [15] 3% | [3]; [14] -10% | [3]; [15] -10% | [5]; [14] -3% | [5]; [15] 11% | [7]; [14] 2% | [7]; [15] -2% | [8]; [14] -7% | [8]; [15] -11%
active: [2]; at 50.0 µM 98.6% | [3]; at 50.0 µM 98.3% | [5]; at 50.0 µM 97.5% | [7]; at 50.0 µM 94.3% | [8]; at 50.0 µM 98%
